MARV entry inh = inhibitors of Marburg virus binding or cell entry. actives 1.8% (n = 300,000). Potency, µM (titrated, usually from 37.8 µM), for inactives: at the top dose activity change, negative = inhibition, usual class: inhibitors. Marburg virus pseudotyped entry inhibition, cell reporter; calls by dose curve; tested in HEK293 cells; also: potency is read from the fitted curve at half-maximal effect
HCMV antiviral = human cytomegalovirus inhibition | activity change, negative = inhibition, % at 57.5 µM | actives 4.5% (n = 410,000) | HFF cells, HCMV-luciferase reporter, 72 h; hits give low values | AID 1259415; in the data active = activity change below about -60%; inconclusive = no clear call, values can overlap the other calls; inactive = above about -39%
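After 16 h attachment at 37C, HFF cells received test compound and HCMV-luciferase (1 PFU/cell); reporter luminescence read 72 h later, data normalized against buffer-only and known inhibitor Salinomycin.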
FMDV inh = blocks foot and mouth disease virus | FMDV antiviral cell-based qHTS | Potency, µM (series often up to 57.9 µM), for the others: at the highest dose activity change, negative = inhibition, hits mostly inhibitors | actives 1.2% (n = 410,000) | AID 1159524; calls by dose curve; tested in HEK293T cells; also: read-out not given here; potency is read from the fitted curve at half-maximal effect; nearly all actives have a fitted effect of over 45% in size
HCV inh = HCV inhibition | Huh7.5.1 HCVcc-Cre infection, luciferase reporter, 44 h | Potency, µM (top dose mostly 41.8 µM), inactives show top-dose activity change, negative = inhibition, hits mostly inhibitors | actives 3.4% (n = 340,000) | AID 651820; active = well fitted inhibition curve with a large enough effect; inconclusive = small, poorly fitted or top-dose-only effect, or another doubt; inactive = no such curve, though single readings can be large or run the other way; also: potency is read from the fitted curve at half-maximal effect
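Luciferase read-out (15 sec integration) after a 15 min room-temperature substrate step quantifies HCVcc-Cre infection. Cells, 1,000 per well, had compound added 4 h post-plating, then virus at ~0.5 moi, and were cultured 44 h.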
LASV entry inh = blocks Lassa virus binding to or entry into cells; Lassa virus pseudotype entry inhibition, cell reporter; actives 1.2% (n = 300,000); Potency, µM (titrated, usually from 37.9 µM), inactives show top-dose activity change, negative = inhibition, hits mostly inhibitors; calls by dose curve; tested in HEK293 cells; also: potency is read from the fitted curve at half-maximal effect; nearly all actives have a fitted effect of over 50% in size
* hit, by the source's call; ? = inconclusive; . = not tested or not shown; [ ] = another dose, or the depositor's remark. In the library only some 7.9% were active in any assay of this set; here they are far more common. % is scaled to controls: 0 for no effect and ±100 for the full control effect.

SMILES	MARV entry inh	HCMV antiviral	FMDV inh	HCV inh	LASV entry inh
CC(=O)c1c(C)[nH]c(C(=O)CSc2nnc(-c3ccccc3)o2)c1C	?	-20	?	8.9µM*	?
CCN(CC)c1ccc(NC(=O)CSc2nnc3nc(C)cc(C)n23)cc1	-22%	-107*	-14%	10%	14%
O=C(Nc1ccc(OCc2cc(=O)n3c4c(sc3n2)CCCC4)cc1)c1ccccc1	3%[46.1 µM]	-105*	-4%	.	1%[46.1 µM]
C/C(=N\NC(=O)C12CCC(C)(C(=O)O1)C2(C)C)c1ccccc1O (stereo not given)	.	-103*	4%	?	.
Cc1cccc(OC(C)C(=O)Nc2ccccc2C(=O)N2CCCCC2)c1 (stereo not given)	-30%[46.1 µM]	5	-17%	?	7%
CC(C)CC(=O)NC1CC(=O)N(c2ccc3c(c2)OCCO3)C1 (stereo not given)	.	4	-20%	.	22%[46.1 µM]
CCc1nc2ccc(C(=O)NCCCn3ccnc3)cn2c1N(C)C(=O)c1cccc(OC)c1	.	16	-1%	.	.
Cc1ccc(-n2nc3c(N4CCC(C(=O)NCCc5cccs5)CC4)nnc(C)c3c2C)cc1	.	-83*	25µM*	?	.
Cc1cc(C(=O)Nc2ccccc2-c2nc(CNC(=O)C3COc4ccccc4O3)c(C)o2)c(C)o1 (stereo not given)	.	.	9%	.	.
O=C1/C(=C/c2ccncc2)CCC/C1=C\c1ccncc1	.	-100*	14µM*	6.3µM*	.
COc1ccc(S(=O)(=O)N2CCCOC2CNC(=O)C(=O)NCCO)cc1 (stereo not given)	.	-15	-16%	.	.
Cc1ccc(CCNC(=O)c2ccc(Cn3c(=O)c4cccn4c4cccnc43)cc2)cc1	.	-60*	-4%	.	-8%[46.1 µM]
CCc1ccc(OCC(=O)Nc2ccc(N3CCN(C(=O)c4ccccc4)CC3)cc2)cc1	.	-34	-13%	1%	.
Cc1cc(O)c2c(c1)C(=O)C13C(=C2O)C(=O)[C@H]2[C@@H](O)[C@@H]1[C@H]1[C@H](O)[C@@H]3C(=O)C3=C(O)c4c(O)cc(C)cc4C(=O)C312 (stereo not given in full)	.	.	-3%	10µM*	.
Cc1nn(C(C)(C)C)c(C)c1/C=N/OC(=O)Nc1ccc(Cl)cc1	?	-101*	5.6µM*	?	?
CCCS(=O)(=O)N1CC(=O)N(c2ccc(C)c(Cl)c2)C(C)(C(=O)NC2CCCCCC2)C1 (stereo not given)	.	?	-12%	.	1%[46.1 µM]
Cc1ccc(C)c(NC(=O)Nc2nnc(N(CC(C)C)CC(C)C)s2)c1	21%[46.1 µM]	-26	-17%	.	10%[46.1 µM]
O=C(Cn1nnc(-c2ccccc2Cl)n1)Nc1cccc(S(=O)(=O)N2CCCC2)c1	?	-25	-1%	?	?
COc1cccc(CN2C(=O)CN(C3CCCCC3)C(=O)C2c2ccc(OC)c(OC)c2)c1 (stereo not given)	.	-7	-22%	.	?
O=C(COc1ccc(S(=O)(=O)N2CCOCC2)cc1)N1CCN(c2ccccc2)CC1	-16%	?	?	.	-26%
Cc1cc(S(=O)(=O)N(Cc2ccc(C(C)C)cc2)CC2CCCO2)ccc1-n1cnnn1 (stereo not given)	?	-77*	.	?	?
O=C(CN1C(=O)C(c2ccc(F)cc2)=NC12CCCC2)Nc1ccc(F)cc1	.	-78*	?	2.5µM*	.
O=C(NCCN1CCOCC1)c1cc(-c2ccc(F)cc2)nc2ccccc12	22%	-22	-6%	-2%	?
COc1ccc(-c2c[n+](CC(=O)c3ccccc3)c3n2CCCCC3)cc1	.	?	-26%	?	.
COc1ccccc1CNC(=O)c1ccc2nc3[nH]c4ccccc4c3nc2c1	?	-86*	33%	?	?
SMILES	MARV entry inh	HCMV antiviral	FMDV inh	HCV inh	LASV entry inh
COc1cccc(/C=C2\SC(=S)N(CCCC(=O)N(CCO)c3ccccc3)C2=O)c1	.	-97*	0%	?	.
CCOC(=O)[C@H](CCc1ccccc1)N[C@@H](C)C(=O)N1C(=O)N(C)C[C@H]1C(=O)O	.	-17	.	.	.
C[C@H](CO)N1C[C@H](C)[C@H](CN(C)Cc2ccc(Oc3ccccc3)cc2)Oc2cc(Br)ccc2S1(=O)=O	.	-109*	-21%	.	.
CCC(C(=O)Nc1ccc(C)c(C)c1)n1c(=O)c(C(F)(F)F)nc2ccccc21 (stereo not given)	.	-7	-17%	.	15%[46.1 µM]
COc1ccc(C(=O)/C=C/C(=O)N(CC(=O)NC2CCCCC2)Cc2ccc(F)cc2)c(O)c1	?	-116*	7.1µM*	?	?
CCOC(=O)c1c(NC(=O)Cc2ccccc2)sc2c1CCN(C)C2	.	-20	-1%	?	.
Cc1ccc(NC(=O)CN(C)C(=O)c2cccc(Br)c2)cc1	12%[46.1 µM]	.	2%	-24%	-22%[46.1 µM]
Nc1ccc(C2(c3ccc(N)cc3)C(=O)Nc3ccccc32)cc1	-13%	-62*	.	1%	-6%
Cc1nc(C)c(CC(=O)N2CCOc3ccc(CN4CCOCC4)cc3C2)s1	.	.	-9%	.	.
Cc1ccc(Nc2nnc(-c3ccc(C)c(S(=O)(=O)N4CCOCC4)c3)c3ccccc23)cc1	.	5	-7%	.	-4%[46.1 µM]
CN1CCN(c2nc(-c3ccccn3)nc3ccccc23)CC1	?	-16	-11%	-13%	-16%
C#CCCOC(=O)N1C2=NC3=C(C(=O)N(Cc4ccc5c(c4)OCO5)C3=O)C3N(C)c4ccccc4[C@]23C[C@H]1CO (stereo not given in full)	-23%[14.2 µM]	.	.	.	?
CCOC(=O)c1cnn2c(C)cc(-c3ccccc3)nc12	9%	42	40%	10µM*	7%
O=C(Nc1cccc(N2CCC(NCc3cnn(-c4ccccc4)n3)CC2)c1)c1cccnc1	.	.	-16%	.	.
COc1ccc(S(=O)(=O)Nc2ccc3c(c2)N(C(C)=O)CCC3)cc1F	.	-11	10µM*	.	?
COc1ccc(C(=O)NC(=C(Cl)Cl)S(=O)(=O)c2ccc(C)cc2)cc1	.	35	-4%	-10%	.
CC(=O)C1=CCC(c2ccc(Cl)cc2)N(S(=O)(=O)c2ccc(C)cc2)C1 (stereo not given)	.	?	-4%	.	.
COc1cc(C=CC(=O)c2ccccc2)cc(OC)c1OC	.	4	16µM*	.	.
CCOc1ccc(CNC(=O)c2ccc3nc(CC)c(CC)nc3c2)cc1	.	29	4%	.	-2%[46.1 µM]
CC(=O)CCSc1ncnc2sc(-c3ccccc3)cc12	?	-112*	-11%	-10%	-9%[46.1 µM]
O=C1C(=O)c2c(C(=O)c3ccccc3)coc2-c2ccccc21	?	-93*	-1%	11µM*	?
CCCCCc1ccc(-c2cn(Cc3ccc(C(=O)c4ccccc4)cc3)nn2)cc1	.	15	0%	14%	.
C=CS(=O)(=O)c1ccc(Oc2ccc(S(=O)(=O)C=C)cc2)cc1	?	-102*	4µM*	?	6.5µM*
CCC(c1nnnn1-c1ccc2c(c1)OCCO2)N1CCN(c2cc(C)ccc2C)CC1 (stereo not given)	.	-12	?	.	.
CC(C)COc1cccc(-c2cc(C(=O)N/N=C/c3ccncc3)c3ccccc3n2)c1	2.8µM*	?	12%	?	?
O=[N+]([O-])c1ccc(NNC(=S)Nc2ccccc2)cc1	?	.	-1%	11µM*	-1%

Source: PubChem BioAssay
